SMILES strings stand for the structures. Records with an inconclusive call do not appear. A call without a number means that no potency is given here. Calls of active or inactive are those of the source. The call rests on the fitted dose curve; in most records, active means well fitted inhibition curve with a large enough effect; inconclusive means small, poorly fitted or top-dose-only effect, or effect the other way; inactive means no such curve, though single readings can be large or run the other way.
Potency means the concentration at half of the fitted maximal effect.

A short description of this experiment: Concentration response confirmation VP16 counterscreen for inhibitors of ROR gamma transcriptional activity. Further: nearly all actives have a fitted effect of over 70% in size. The following applies: Drosophila S2 Gal4-VP16 UAS-luciferase, luminescence, 20 h; series mostly up to 46.1 µM. The source says: NIH Molecular Libraries Probe Production Network [MLPCN] NIH Chemical Genomics Center [NCGC] MLPCN Grant: R03 DA026211-01 Assay Provider: Dan Littman, New York University Assay Overview: The retinoic acid-related orphan receptor (ROR) gamma is a transcription factor that has a central role in the differentiation of Th17 cells, a subset of T helper cells that secrete the inflammatory cytokines IL-17, IL-17F, and IL-22. Th17 cells have been implicated in graft versus host disease, autoimmune disease and asthma. ROR gamma is induced in naive T helper cells in the presence of TGF-beta combined with IL-6, IL-21, or IL-23, and thereafter directs the expression of the Th17 lineage cytokines. To identify nonspecific inhibitors, a Drosophila Schneider cell line was stably transfected with two vectors: a gene expressing a fusion of the Gal4 DNA binding domain and the transactivation domain of the viral transcription factor VP16, under the control of the metallothionine promoter and a Photinus luciferase reporter regulated by the Gal4 binding site enhancer, UAS. […] Small molecule inhibitors that inhibit components common to the RORgt and VP16 assays, such as the Gal4 DNA binding domain or the UAS luciferase reporter, will be active in both assays and thus scored as nonspecific.
Assay Protocol Summary: For screening, 600 cells in 4 uL/well were dispensed into white solid 1536-well plates (Grenier) using a solenoid-based dispenser. Following transfer of 23 nL compound or DMSO vehicle by a pin tool, the plates were incubated 1 hr at ambient temperature, and 1 uL/well copper sulfate (700 uM final concentration) was added. The plates were centrifuged 15 s at 1000 RPM and incubated 20 hr at ambient temperature. After addition of 1.5 uL Photinus luciferase detection reagent, the plates were incubated 10 min at ambient temperature and then read by an ViewLux (Perkin Elmer) to detect luminescence.
For the molecule `Cc1ccc(S(=O)(=O)NCc2ccncc2)c(C)c1C`, the Potency was 3.97 µM (active).

Take `Cc1c(OC(C)C(=O)NCc2cccnc2)ccc2c3c(c(=O)oc12)CCCC3` (stereo not given): the Potency entry is “inactive”.

With `CCOC(=O)c1nnsc1Nc1ccc(C)c(C)c1`, the Potency entry was “inactive”.

As for `COc1cc(C(=O)NC2CC(C)(C)Cc3c2cnn3-c2ccccc2)cc(OC)c1OC` (stereo not given), the Potency entry was “inactive”.

Regarding `CCN(CC)c1ccc(/C=N/n2c(-c3ccccc3Br)n[nH]c2=S)cc1`, the Potency result is “inactive”.

`COC(=O)Cn1c(CN2CCc3ccccc3C2)nc2c1c(=O)n(C)c(=O)n2C`: the Potency was 6.28 µM (active).

For the molecule `CCOC(=O)[C@@H]1[C@H]2COc3cc(OC)ccc3[C@@H]2N2C(=O)N(c3ccc(C)cc3)C(=O)[C@@]12C`, the Potency entry is “inactive”.

As to `Cc1ccc(OCCn2cc(C(=S)N3CCCC3)c3ccccc32)cc1C`, the Potency is 25 µM (active).

For `O=C(CCCN1C(=O)/C(=C/c2ccccc2Cl)SC1=S)NNC(=O)c1ccc(Cl)cc1Cl`, the Potency is 4.45 µM (active).

`O=C(/C=C/c1c(F)cccc1Cl)N1CCc2ccccc2C1`: the Potency entry was “inactive”.

`O=C(CSc1ccccc1C(=O)N1CCCCC1)NCC1CCCCC1`: the Potency entry was “inactive”.

On to `CCCCn1c(CN2CCN(c3ccccc3)CC2)nc2c1c(=O)n(C)c(=O)n2C`, for which the Potency was 8.88 µM (active).

As for `COc1cccc(-c2cc(C(=O)N3CCc4ccccc4C3)[nH]n2)c1`, the Potency result was “inactive”.

As for `CCN1CCN(CCC(=O)Nc2ccccc2)CC1`, the Potency entry was “inactive”.

Regarding `CCNC(=O)CCc1nc(-c2ccc(C(C)(C)C)cc2)no1`, the Potency is 4.45 µM (active).

`Cc1ccc(OCCCC(=O)Nc2nc3ccccc3[nH]2)cc1`: the Potency result was “inactive”.

For `CC(C)(C)NC(=O)CSc1nc2ccc(NC(=O)CSc3nnnn3Cc3ccccc3)cc2s1`, the Potency is 12.5 µM (active).

For the molecule `COc1ccc(CNS(=O)(=O)c2ccc3c(c2)CCN3C(=O)C2CC2)cc1`, the Potency result was “inactive”.

Turning to `CCCCc1nnc(NC(=O)CS(=O)(=O)Cc2ccccc2)s1`, the Potency result is “inactive”.

For `COc1ccc(-c2cc(-c3nnc(COC(=O)c4ccncc4)o3)c3ccccc3n2)cc1OC`, the Potency entry was “inactive”.

As for `CCOc1ccc(OCc2cccc(C(=O)O)c2)cc1`, the Potency was 8.88 µM (active).

Consider `Cc1cccc(-c2nc3cc(NC(=O)C4CCCO4)ccc3o2)c1` (stereo not given), for which the Potency is 2.5 µM (active).

Turning to `COc1ccc(-c2cc(C(F)(F)F)nc(S(=O)(=O)CCCC(=O)Nc3cccnc3Cl)n2)cc1OC`, the Potency was 9.96 µM (active).

As to `O=C(O)/C=C/C(=O)Nc1ccccc1SC(F)(F)F`, the Potency entry is “inactive”.

For `COc1ccc(C(=O)Nc2cc(-c3ccc(C)cc3)no2)cc1`, the Potency entry was “inactive”.

As to `CCOC(=O)Cc1nnc(Nc2ccc(C(=O)NC)cc2)c2ccccc12`, the Potency entry was “inactive”.

In the case of `CCOc1ccc2nc(NC(=O)c3cnccn3)sc2c1`, the Potency is 9.96 µM (active).

Turning to `Cc1nc2c(-c3ccc(F)cc3)cnn2c(N)c1-c1ccccc1`, the Potency is 0.281 µM (active).

With `COc1ccc(/C=C/C(=O)NC(=S)NCC2CCCO2)cc1` (stereo not given), the Potency is 14.1 µM (active).

Take `CCC(C)NC(=O)CSc1nnc(-c2cc(-c3ccc(C)cc3)nc3ccccc23)n1N` (stereo not given): the Potency result was “inactive”.

Consider `Cn1c(=O)[nH]c(=O)c2c1nc(NCc1ccco1)n2Cc1ccccc1Cl`, for which the Potency result is “inactive”.

With `COc1ccc(-c2cc(C(=O)NNC3=NCCC3)c3c(C)nn(-c4ccccc4)c3n2)cc1`, the Potency is 2.5 µM (active).

As for `COC(=O)Cn1c(CN2CCN(c3ccc(F)cc3)CC2)nc2c1c(=O)n(C)c(=O)n2C`, the Potency was 3.15 µM (active).

As to `Cc1ccc(NC(=S)NCCN(C2CCCCC2)C2CCCC2)cc1C`, the Potency is 22.3 µM (active).

`O=c1oc2c3c(nn2c2ccccc12)CCCC3`: the Potency entry was “inactive”.

For `O=C(Cn1c(=O)oc2ccc(Cl)cc21)Nc1ccon1`, the Potency entry was “inactive”.

On to `Cc1nn(-c2cc(C)c3ccccc3n2)c2c1C1C(C2)C1(C)C` (stereo not given), for which the Potency is 22.3 µM (active).

For `Oc1ccc(COCc2ccccc2)c2cccnc12`, the Potency is 2.5 µM (active).

On to `O=C1NC2=C(C(=O)CCC2)C(c2ccccc2)N1` (stereo not given), for which the Potency entry was “inactive”.

For `CCN(C1CCCCC1)S(=O)(=O)c1ccc(S(=O)(=O)NCc2ccncc2)cc1`, the Potency is 28.1 µM (active).
